Most compounds without a hit are left out; they make up all but 0.65% or so of the library.
NS1 function inh – blocks influenza NS1 protein function. 0.4% of 270,000 active. Potency, µM (titrated, usually from 46.1 µM). AID 2326; further: actives are rising curves; nearly all actives have a fitted effect of over 50% in size
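A cell-based growth assay was used: compounds that relieve NS1-induced slow growth of budding yeast raise OD600. Assay medium was yeast nitrogen base with ammonium sulphate and -URA supplement, pH 6.0, with 2% galactose.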
SARS PLpro yeast-1 – inhibitors of SARS-CoV papain-like protease in yeast; S. cerevisiae expressing SARS-CoV PLpro, growth rescue; Potency, µM (titrated, usually from 32.9 µM), most hits filed as activators; 0.19% of 330,000 active; AID 485353; further: nearly all actives have a fitted effect of over 55% in size
AMA1-RON2 inh – AMA1-RON2 (P. falciparum) interaction inhibition; AlphaScreen AMA1-biotinylated RON2 peptide binding; Potency, µM (titrated, usually from 58.2 µM), usual class: inhibitors; 0.2% of 360,000 active; AID 720542; active means well fitted inhibition curve with a large enough effect; inconclusive means small, poorly fitted or top-dose-only effect; inactive means no such curve, though single readings can be large or run the other way; further: nearly all actives have a fitted effect of over 45% in size
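AMA1 (3D7) with his tag at 25 nM final met compounds first, then biotinylated RON2 peptide at 25 nM; detection used donor plus acceptor beads, 10 µg/mL apiece, read by AlphaScreen after 30 min at room temperature.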
SARS PLpro yeast-2 – Inhibits SARS-CoV PLP in yeast, hit validation; shares compounds with SARS PLpro yeast-1; AID 652038; calls only; yeast expressing SARS-CoV PLpro, growth phenotype rescue; 19% of 1,000 active; call rule not given here
Hits are given with their value; i = inactive; ? = inconclusive; nt = no result shown; + = active, no number; [ ] = dose if it differs, or a comment. Unless noted, the call rests on the fitted dose curve.

SMILES	NS1 function inh	SARS PLpro yeast-1	AMA1-RON2 inh	SARS PLpro yeast-2
OCCCNCc1ccc(Cl)cc1Cl	i	i	i	nt
CCCc1c(C)c2c(C)[nH]nc2oc1=O	i	i	i	nt
Nc1nonc1N/N=C/c1c(O)ccc2ccccc12	nt	i	i	nt
O=C(Nc1nnc(C2CC2)o1)c1ccc(S(=O)(=O)N2CCc3ccccc3C2)cc1	nt	?	i	?
COC(=O)COc1ccc(S(=O)(=O)Nc2ccc3c(c2)OCCO3)cc1C	i	i	i	nt
CCOc1ccc(N(C(=O)Nc2ccccc2)C2=NCCC2)cc1	i	i	i	nt
Cc1ccc(CN2CCN(/N=C/c3ccc(C(=O)O)cc3)CC2)c(C)c1	i	i	i	nt
Cc1cc(C)cc(NC(=S)N=Nc2c(O)n(C)c3ccc(S(=O)(=O)N4CCOCC4)cc23)c1	i	i	i	nt
CCOC(=O)C(C)S(=O)(=O)c1ccc(C(F)(F)F)cn1 (configuration not stated)	i	?	i	i
CCOC(=O)c1nn(-c2cccc(Cl)c2)c2nc(Nc3ccccc3)cc(=O)n12	i	i	i	nt
CN(C)CCCN(C(=O)c1ccc(S(=O)(=O)N2CCOCC2)cc1)c1nc2ccc(F)cc2s1	i	i	i	nt
N[C@H](Cc1ccc(O)c(O)c1)C(=O)O	i	nt	nt	nt
Cc1cccc(N(Cc2ccccc2)C(=O)c2cccc(S(=O)(=O)N3CC(C)OC(C)C3)c2)c1 (configuration not stated)	nt	i	i	nt
CCOC(=O)c1sc(=S)n(C)c1NC(=O)c1ccc(OC)cc1	i	i	i	nt
Cc1cccc(NC(=O)COC(=O)C2C3CC4OC(=O)C2C4C3)c1C (configuration not stated)	i	i	i	nt
COc1ccc(C(=O)NCC(=O)N2CCN(c3ccc(F)cc3)CC2)cc1	i	i	i	nt
Cc1cc(C)nc(N2CCC(C(=O)NCCc3ccc(F)cc3)CC2)n1	i	i	i	nt
Cc1cccc(N2CCN(S(=O)(=O)c3c(C)[nH]c(C)c3C(=O)N3CCCC3)CC2C)c1 (configuration not stated)	i	i	i	nt
Cc1ccccc1OCCNc1cc(N2CCN(CCO)CC2)ccc1[N+](=O)[O-]	i	i	i[2.32 µM]	nt
CC(=O)Nc1ccc(NCC(O)COc2ccccc2)cc1 (configuration not stated)	i	i	i	nt
Cc1cccc(C)c1NC(=O)CC1SC2=NCCN2C1=O (configuration not stated)	i	?	i	i
CCc1cc(=O)oc2cc(C)cc(OCC(=O)NC(Cc3ccc(Cl)cc3)C(=O)O)c12 (configuration not stated)	i	i	i	nt
COc1cc(C2NC(C(=O)O)Cc3c2[nH]c2ccccc32)cc(OC)c1OC (configuration not stated)	i	i	i	nt
CCN(C(=O)COC(=O)c1[nH]c(C)c(C(C)=O)c1C)C1CCS(=O)(=O)C1 (configuration not stated)	i	i	i	nt
CC(C)(C)OC(=O)N1CCC[C@H]1C(=O)NCc1ccc(F)cc1F	nt	nt	i	nt
SMILES	NS1 function inh	SARS PLpro yeast-1	AMA1-RON2 inh	SARS PLpro yeast-2
O=C(NCc1ccccc1)Nc1nnc([C@@H]2C[C@H](O)[C@@H](CO)O2)s1	nt	nt	i	nt
Cc1ccc(C(=O)NCC(C)(C)N2CCOCC2)s1	i	i	i	nt
Cc1cc(OCC(=O)NC(C)(C)C)ccc1Cl	i	?	i	i
CC1CCCC(C)N1NC(=S)Nc1ccc(OC(F)F)cc1 (configuration not stated)	i	?	i	+
CCOc1ccc(C(=O)CC(=O)C(=O)NCCc2ccc(OC)c(OC)c2)cc1	i	20µM	i	?
CCc1cc(C(=O)Cc2cnn(-c3ccccc3)c2)c(O)cc1O	i	i	i	nt
COC(=O)c1ccc2c(=O)n(CCO)c(=S)[nH]c2c1	i	i	i	nt
COc1ccc(N2C(=O)NC(NS(=O)(=O)c3ccc(NC(C)=O)cc3)(C(F)(F)F)C2=O)cc1 (configuration not stated)	i	i	i	nt
O=C(Nc1ccc(S(=O)(=O)Nc2ccccc2F)cc1)N1CCCCC1	i	?	i	+
COc1cc(-c2noc(C)c2C#Cc2ccsc2)cc(OC)c1OC	i	i	i	nt
CC(C)CCNC(=S)Nc1ccccn1	i	?	i	nt
CC1(C)SC2c3ccccc3C(=O)N2C1C(=O)O (configuration not stated)	nt	nt	i	nt
COc1ccc(Cn2c(O)c(/C=N/NC(=O)c3ccccc3)c(=O)[nH]c2=O)cc1	i	10µM	i	i
O=C(CSc1nc2ccccc2c(=O)n1-c1ccc(F)cc1)Nc1ccc2c(c1)CCC2	?	i	i	nt

Assay outcomes: PubChem BioAssay, National Center for Advancing Translational Sciences (NCATS)
